These results are taken from PubChem BioAssay (NCI).

Compounds without any hit were thinned out: in the full panel of roughly 83,000, 20% have a hit.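 Note: values are percent growth. 100 is the growth of untreated cells, values between 100 and 0 indicate rising inhibition; between -100 and 0 indicates cell death.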 A number with no mark means an inactive call. Calls of active or inactive are those of the source. Rule for the calls: active = growth percent below 10; inactive = the rest.

Holding throughout (experiment): NCI-60 one-dose screen, 48 h (100 = growth as untreated, 0 = no growth, -100 = all killed)
For assay [1], the system named is NCI-H23 lung. To be noted: 10 µM unless noted.
Assay [2] relates to NCI-H226 lung. To be noted: 10 µM unless noted.
Assay [3] deals with MDA-MB-231 breast. Conditions: 10 µM unless noted.
In assay [4] the test system is SF-268 CNS. To be noted: 10 µM unless noted.
Assay [5] has as its system SF-539 CNS. Conditions: 10 µM unless noted.
Assay [6] deals with HCT-15 colon. To be noted: 10 µM.
In assay [7] the test system is HT29 colon. To be noted: 10 µM unless noted.
Assay [8] deals with SNB-75 CNS. To be noted: 10 µM unless noted.
Assay [9] deals with SK-MEL-5 melanoma. Conditions: 10 µM unless noted.
The subject of assay [10] is UACC-62 melanoma. Conditions: 10 µM unless noted.
Assay [11] deals with SK-MEL-28 melanoma. Conditions: 10 µM unless noted.
Assay [12] deals with SN12C renal. Conditions: 10 µM unless noted.
Assay [13] deals with ACHN renal. To be noted: 10 µM unless noted.
Assay [14] relates to OVCAR-8 ovarian. To be noted: 10 µM unless noted.
Assay [15] has as its system OVCAR-3 ovarian. To be noted: 10 µM unless noted.
Assay [16] concerns NCI/ADR-RES ovarian. Conditions: 10 µM unless noted.
The test system of assay [17] is MDA-MB-435 melanoma. Conditions: 10 µM unless noted.
In assay [18] the test system is MCF7 breast. Conditions: 10 µM unless noted.
The subject of assay [19] is KM12 colon. To be noted: 10 µM unless noted.
Assay [20] concerns PC-3 prostate. To be noted: 10 µM unless noted.

As to `CC1(C)CC(=O)CC(C)(C)N1N=O`, the growth is 102% in [1]; 104% in [2]; 109% in assay [3]; 106% in assay [4]; 94.3% in assay [5]; 98.1% in [6]. The growth in assay [7] was 99.4%; in assay [8] it was 78.7%; in assay [9], 111%; in assay [10], 104%; in assay [11], 109%; in [12] it was 106%. Further, the growth was 103% in assay [13]; 102% in [14]; 101% in [15]; 100% in assay [16]; 112% in assay [17]; 97.9% in assay [18]. Also, in assay [19], the growth was 99.1%.

Turning to `C[C@@H]1O[C@@H](O[C@H]2CC[C@@]3(C)[C@H](CCC4[C@@H]3C(O)C[C@]3(C)[C@@H](c5ccc(=O)oc5)CC[C@]43O)C2)[C@H](O)[C@H](O)[C@H]1O` (stereo not given in full), the growth in [1] was -78.5% (active); in assay [2], -84.2% (active); in assay [3], -63.7% (active); in assay [4] it was -63.1% (active); in assay [6], -74.5% (active); in assay [7], -90.4% (active). For the same molecule, the growth in assay [8] is -88.3% (active); in assay [20] it was -33.3% (active); in [9], -99.6% (active); in assay [10], -89.6% (active); in [11] it was -96.1% (active); in [12], -25.3% (active). For the same molecule, the growth in [13] is -81.7% (active); in [15], -46.7% (active); in assay [16], -66.8% (active); in [17] it was -76.2% (active); in [18], -59.4% (active); in assay [19], -94.2% (active).

As for `O=C(O)C1[O][Sb][O]C1C(=O)O` (stereo not given), the growth in assay [1] is 110%; in assay [2], 93.9%; in assay [3] it was 128%; in [4] it was 93%; in assay [5] it was 98.2%; in [6] it was 88.5%. Besides, the growth in [7] is 104%; in [8], 94.8%; in [20], 102%; in [9], 86.9%; in assay [10] it was 110%; in assay [11], 94%. In addition, the growth is 104% in [12]; 106% in assay [13]; 101% in [14]; 95.4% in assay [15]; 103% in assay [16]; 105% in [17]. Also, the growth was 92% in [18] and 99.5% in assay [19].

As to `C[C@]12CC[C@@H]3C4=C(CC[C@H]3[C@@H]1CC[C@@H]2O)CC(=O)CC4`, the growth in assay [1] is 98.3%; in assay [2], 94%; in assay [3], 103%; in assay [4], 99.7%; in [5], 103%; in [6], 100%. The growth is 105% in [7]; 101% in assay [8]; 103% in assay [20]; 59% in assay [9]; 83.3% in assay [10]; 107% in assay [11]. Moreover, the growth in [12] is 99.5%; in assay [13], 104%; in [14], 101%; in assay [15], 113%; in assay [16] it was 95.8%; in assay [17] it was 103%. The growth in [18] is 118%; in [19], 107%.

Take `CNC(C)Cc1ccccc1` (stereo not given) (tested in a mixture with another compound): the growth in assay [1] is 99.2%; in assay [2], 99.5%; in [3], 120%; in assay [4], 108%; in assay [5], 99.7%; in [6], 101%. The growth in [7] is 107%; in assay [8], 100%; in assay [20] it was 92.8%; in assay [9], 99.6%; in assay [10], 107%; in assay [11] it was 105%. Also, the growth is 104% in [12]; 95.7% in assay [13]; 113% in assay [14]; 104% in assay [15]; 104% in assay [16]; 104% in [17]. For the same molecule, the growth in assay [18] is 97.3%; in assay [19], 99.8%.

On to `CC1(C)N=C(N)N=C(N)N1c1ccc(OCCCCNC(=O)Nc2cccc(S(=O)(=O)F)c2)c(Cl)c1`, for which the growth is 39.8% in [1]; 69.4% in [2]; 59.6% in assay [3]; 44.4% in [4]; 40.1% in assay [5]; 90.3% in assay [6]. In addition, the growth in assay [7] was 14.4%; in [8], 74.8%; in [20], 5.73% (active); in [9], 25.9%; in [10], 22.8%; in assay [11], 60.3%. The growth in [12] was 7.54% (active); in [13] it was 94.9%; in assay [14], 29.2%; in assay [15] it was 82.3%; in [16], 110%; in assay [17], 20.1%. The growth in assay [18] was 15%; in [19], 41.7%.

Regarding `O=C(CCCN1CCC2(CC1)C(=O)NCN2c1ccc(F)cc1)c1ccc(F)cc1`, the growth in assay [1] is 98.2%; in [2], 78.4%; in assay [3], 98.1%; in [4], 112%; in assay [5], 93.2%; in assay [6], 105%. Also, the growth was 111% in [7]; 92.4% in assay [8]; 101% in assay [20]; 104% in assay [9]; 90.5% in [10]; 118% in assay [11]. In addition, the growth in assay [12] is 98%; in assay [13], 108%; in assay [14], 97.8%; in [15], 124%; in [16], 97.9%; in assay [17], 109%. The growth in [18] was 85.9%; in [19], 108%.

Turning to `C[C@]12CC[C@H](OC3OC(O)C(O)C(O)C3O)C=C1CCC1C2CC[C@]2(C)[C@@H](c3ccc(=O)oc3)CC[C@]12O` (stereo not given in full), the growth was -68.9% (active) in assay [1]; -70.6% (active) in assay [2]; -72.1% (active) in [3]; -99.4% (active) in assay [4]; -83.1% (active) in [5]; -81.8% (active) in assay [6]. For the same molecule, the growth in assay [7] is -84.5% (active); in assay [8], -53.2% (active); in assay [20], -12.2% (active); in [9] it was -96.3% (active); in [10] it was -84.3% (active); in assay [11] it was -82.9% (active). Also, the growth in [12] is -37.7% (active); in assay [14] it was 110%; in assay [15] it was -99.2% (active); in assay [16], -71.2% (active); in [17], -88.2% (active); in assay [18], -64.3% (active). Besides, the growth in [19] was -93.8% (active).

For `O=S(=O)(Cl)c1ccccc1` (tested in a mixture with another compound), the growth is 106% in assay [1]; 97.3% in assay [2]; 117% in assay [3]; 104% in assay [4]; 102% in assay [5]; 101% in assay [6]. Further, the growth in [7] is 101%; in assay [8] it was 95.4%; in assay [20], 103%; in assay [9], 99.2%; in assay [10] it was 106%; in [11], 103%. For the same molecule, the growth is 102% in [12]; 93.9% in assay [13]; 108% in assay [14]; 106% in assay [15]; 110% in [16]; 115% in assay [17]. Further, the results for the growth in [18] and in [19] were 93.1% and 108%, respectively.

In the case of `O=C(CCc1ccco1)NC1CCN(CC2(c3ccc(Cl)cc3)CCC2)CC1`, the growth in assay [1] is -22.6% (active); in [3] it was -6.18% (active); in assay [4], 22.1%; in assay [5], 34.5%; in assay [6] it was 18.7%; in [7] it was 10.5%. The growth is 16% in [8]; 1.34% (active) in assay [20]; -9.97% (active) in [9]; 17% in [10]; 30.1% in assay [11]; 5.58% (active) in assay [12]. For the same molecule, the growth in assay [13] is 13.8%; in assay [14] it was 12.2%; in [15], 13.9%; in assay [16] it was 6.97% (active); in assay [17] it was 4.28% (active); in assay [18] it was 2.88% (active). Moreover, in assay [19], the growth is 1.4% (active).
